From PubChem BioAssay AID686978 (National Center for Advancing Translational Sciences (NCATS), 2013)
Among all 420,000 compounds or so, about 64,000 (15%) were called active. Not shown: some 27% with an inconclusive outcome. The call rests on the fitted dose curve; in most records, active means well fitted inhibition curve with a large enough effect; inconclusive means small, poorly fitted or top-dose-only effect; inactive means flat fitted curve, though single readings scatter. These entries were drawn from the full list. Entries that show only a call come without a potency.

Assay: qHTS for Inhibitors of human tyrosyl-DNA phosphodiesterase 1 (TDP1): qHTS in cells in absence of CPT; further: nearly all actives have a fitted effect of over 55% in size
Details: DT40 Tdp1-/- hTDP1 cells, no CPT, ATP luminescence, 48 h; activity change, negative = growth inhibition: at 46.2 µM (top of the series)
Outline: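 Readout: luminescence from CellTiter-Glo after 30 min in the dark at RT. Cells: DT40 Tdp1-/- with stable hTDP1, 400/well. Exposure: compounds alone, ≥48 hr, 37 °C.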
Potency means the concentration at half of the fitted maximal effect.

| SMILES | Potency |
| --- | --- |
| CCCCc1c(-c2ccc(Cl)cc2)ncn1CCc1ccccc1OC | 3.26 µM (active) |
| COC(=O)c1ccc(CN2CCC(CO)(Cc3ccc(OC)cc3)CC2)cc1 | inactive |
| CC1CC(C)(C)n2c(O)c(N=NC(N)=S)c3cccc1c32 (stereo not drawn) | inactive |
| COc1ccc([C@H]2CC(=O)C[C@@H](CCn3cc(CC4CCCC4)nn3)O2)cc1 | inactive |
| Cc1cc(C)n2nc(C(=O)OCC(=O)N(CCC#N)c3ccc(F)cc3)nc2n1 | inactive |
| O=C1CCCCC1C(=O)c1ccccc1 (stereo not drawn) | inactive |
| N/C(Cc1ccc([N+](=O)[O-])cc1)=N\OC(=O)C1CCCCC1 | inactive |
| COc1ccccc1C(=O)Nc1ccnn1C1CCN(C(=O)C(C)(C)C)CC1 | inactive |
| CCOC(=O)CSc1nnc(CNC(=O)Cc2ccccc2)n1-c1ccccc1OC | inactive |
| Cc1cc2c(C)nc(N/N=C/c3ccccc3)nc2o1 | inactive |
| COC(=O)CN1C(=O)N/C(=C/c2ccc(OC)c(C)c2OC)C1=O | inactive |
| Cc1ccc(/C(N)=N/OC(=O)COc2ccc(Cl)c(C)c2)cc1 | inactive |
| O=C(CN1CCOCC1)Nc1ccccc1 | inactive |
| Oc1ccc(Br)cc1C1C=C(c2ccc3c(c2)OCO3)NC(c2ccc(Cl)cc2)N1 (stereo not drawn) | 5.01 µM (active) |
| CCN(CC)C(=O)C1=C(C)N(Cc2ccccc2)C(=O)C(CC(=O)NC(c2ccccc2)c2ccccc2)C1 (stereo not drawn) | 18.4 µM (active) |
| CCOC(=O)COc1nc(C)cc(C(F)(F)F)c1C#N | inactive |
| CC(C)C(C)(C#N)NC(=O)CSc1nncn1-c1ccccc1 (stereo not drawn) | inactive |
| CN(C)c1ccc(/C=C2\NC(=S)N(Cc3ccccc3)C2=O)cc1 | 20.6 µM (active) |
| O=C(Cc1ccc(Cl)cc1)Nc1ccc2nn(-c3ccc(Cl)cc3)nc2c1 | inactive |
| O=C(NC1CCCC1)C(c1ccc(Cl)cc1)N(C(=O)c1csnn1)C1CC1 (stereo not drawn) | inactive |
| COc1ccc(OC)c(NC(=O)C2CCCN2S(=O)(=O)c2cccc3nsnc23)c1 (stereo not drawn) | inactive |
| CCN(CC)S(=O)(=O)c1ccc(NC(=O)c2cccnc2Cl)c(NC(=O)c2cccnc2Cl)c1 | inactive |
| COC1=CC(=O)OC(c2ccc(OC)cc2)C1 (stereo not drawn) | inactive |
| CCn1ccnc1CN(C)C(=O)c1ccc2nc(Cc3ccc(OC)cc3)oc2c1 | inactive |
| O=C(O)c1n[nH]nc1-c1ccccc1 | inactive |
| O=C(COC(=O)CSc1ccccc1)Nc1ccc(F)cc1F | inactive |

| SMILES | Potency |
| --- | --- |
| Cc1ccc(-n2c3nc(=O)[nH]c(=O)c-3cc3c(Cl)cccc32)cc1 | 0.731 µM (active) |
| Cc1ccc(NC(=O)c2cc3ccccc3o2)cc1 | inactive |
| COC(=O)C1NN=C(C(=O)c2ccc(Br)cc2)C1c1cccc(Br)c1 (stereo not drawn) | inactive |
| NC(=O)C1CCN(C(=O)c2cccc(NC(=O)c3nsc4ccccc34)c2)CC1 | 16.4 µM (active) |
| CCN1C(=O)CS/C1=N\c1nccs1 | inactive |
| CCN1CN(Cc2ccccc2)CNC1=S | inactive |
| O=C(C1Cc2ccccc2CN1C(=O)c1ccco1)N1CCN(c2ccccc2)CC1 (stereo not drawn) | inactive |
| CCCCNC(=O)c1cc(-c2ccc(Cl)c(Cl)c2)on1 | inactive |
| CCN(CC)S(=O)(=O)c1ccc(Cl)c(NC(=O)c2ccncc2)c1 | inactive |
| CCOC(=O)C1CCN(c2ccc(C(=O)O)cc2[N+](=O)[O-])CC1 | inactive |
| COc1ccc(-n2nnnc2CNC(=O)c2ccc3ccccc3c2)cc1 | inactive |
| O=C(Nc1nccs1)C1CCCN1S(=O)(=O)c1cccc2cccnc12 (stereo not drawn) | inactive |
| O=C(Nc1ccccc1)OCc1cc(-c2ccc(Cl)cc2)on1 | inactive |
| COc1ccc(/C=C2\SC(=S)N(CCCC(=O)NC3CCCC3)C2=O)cc1OC | 16.4 µM (active) |
| CCCCN(C(=O)c1ccc(C)o1)c1c(N)n(CCCC)c(=O)[nH]c1=O | inactive |
| C=CCN(CC=C)C(=O)COC(=O)c1n[nH]c2ccccc12 | inactive |
| CC1CCCC(NC(=O)CN2CCN(Cc3ccc(Cl)cc3)C2=O)C1C (stereo not drawn) | 23.1 µM (active) |
| CCCCOc1ccc(C(=O)NCC(=O)OCC(=O)N2CCN(S(=O)(=O)c3ccc(C)cc3C)CC2)cc1 | inactive |
| CS(=O)(=O)Nc1cccc(-c2cn3ccccc3n2)c1 | inactive |
| O=C(Nc1cccc2cccnc12)c1cccc2c(Br)cccc12 | inactive |
| O=C(Nc1cccc(Cl)c1)Nc1nnc(-c2ccccc2)o1 | 16.4 µM (active) |
| Cn1c(NN)nc2sc3c(c2c1=O)CCC3 | 29.1 µM (active) |
| CCOC(=O)c1ccc(NC(=O)Cn2nnc(-c3ccc(C)cc3)n2)cc1 | inactive |
| Cc1ccc(C)c2[nH]c(=O)c(CCNC(=O)c3cccs3)cc12 | inactive |
| Cc1[nH][nH]c(=O)c1N=Nc1ccccc1 | inactive |
| CC1CCC(NC(=O)c2ccc(N3CCCC3=O)cc2)CC1 (stereo not drawn) | inactive |

| SMILES | Potency |
| --- | --- |
| CC1(C(=O)NS(=O)(=O)Cc2cccc(Cl)c2)CCN1C(=O)Cc1ccccc1 (stereo not drawn) | inactive |
| Cn1c(C(=O)OC(C(=O)NC2CCCCC2)c2ccccn2)cc2sccc21 (stereo not drawn) | inactive |
| COc1cccc(Nc2nc3ccccc3c3nncn23)c1 | 25.9 µM (active) |
| O=C(O)CCN1C(=O)CC2(CCCCC2)C1=O | inactive |
| CCN(CC(=O)NC(C)C)C(=O)CCNC(=O)c1ccc(Cl)cc1 | inactive |
| Cc1ccc(C(C)C)c(OCCSc2nc3ccccc3n2CC(=O)O)c1 | inactive |
| C=CCn1c(CNS(=O)(=O)c2ccc(Br)cc2)nnc1SC | inactive |
| Cc1ccc(C)c(S(=O)(=O)n2cnc3ccccc32)c1 | inactive |
| COc1ccc(C(CNC(=O)c2ccc(S(=O)(=O)Nc3ccccc3F)cc2)N(C)C)cc1 (stereo not drawn) | inactive |
| O=C(COC(=O)c1cnc(Cl)c(Cl)c1)NCc1ccco1 | inactive |
| COc1ccc(CNC(=O)COC(=O)CCS(=O)(=O)c2ccc(C)cc2)cc1OC | inactive |
| CSc1nc(-c2ccccc2)nc(C(Cl)Cl)n1 | 2.31 µM (active) |
| COc1cc(N2C(=O)CSC2=S)cc(OC)c1OC | inactive |
| CSc1ccc(S(=O)(=O)NC2CCCCC2)cc1 | inactive |
| COc1ccc(NC(=O)CN(C)C(=O)/C=C/c2cn(Cc3ccccc3)nc2-c2cccnc2)cc1 | inactive |
| O=C(Nc1nn(Cc2ccccc2F)cc1Br)c1cccs1 | inactive |
| COc1ccc(Oc2ncc3nc(-c4ccc(F)cc4)c(=O)n(C)c3n2)cc1 | inactive |
| O=C(Cn1nnc(-c2ccccc2)n1)N/N=C/c1ccc(-c2ccc(Cl)cc2)o1 | inactive |
| COc1ccc(C(=O)OCc2cc(=O)n3ccsc3n2)cc1F | inactive |
| CN(C)CC(C)(C)CNC(=O)c1cc(Br)cc(Br)c1O | inactive |
| CCCCn1nnnc1C(c1cccc(OC)c1OC)N1CCN(C/C=C/c2ccccc2)CC1 (stereo not drawn) | 20.6 µM (active) |
| C=C(C)COc1ccc(-c2n[nH]c(C)c2-c2ccccc2)c(O)c1 | 16.4 µM (active) |
| O=C(Nc1ccc(S(=O)(=O)N2CCOCC2)cc1)C1CCN(S(=O)(=O)c2ccc(Cl)cc2)CC1 | 10.3 µM (active) |
| CCCn1c(C)cc(/C=C(\C#N)C(=O)OCC(=O)N(C)c2c(N)n(Cc3ccccc3)c(=O)[nH]c2=O)c1C | inactive |
| COc1ccc(-c2cc(C(F)(F)F)nc(SCC(=O)Nc3ccc4c(c3)OCO4)n2)cc1OC | inactive |
| Cc1c(C(=O)NCC2CCCN(C)C2)cnn1-c1nccc(-c2ccco2)n1 (stereo not drawn) | inactive |

| SMILES | Potency |
| --- | --- |
| CCOc1ccc(C(=O)Nc2ccc(CN3CCOCC3)cc2)cc1Cl | inactive |
| CCOC(=O)c1cc2cc(-c3c(C(=O)OCC)oc4cc(O)cc(O)c4c3=O)ccc2o1 | 23.1 µM (active) |
| CCC(=O)N1CCc2cc(S(=O)(=O)NCCC(=O)Nc3cccc(C)c3C)ccc21 | inactive |
| CC(=O)c1cccc(-n2nnnc2SCC(=O)NNC(=O)C2CCCCC2)c1 | inactive |
| Cc1nc(NCc2ccccc2)c(C(N)=O)c2c1COC(C)(C)C2 | inactive |
| CCCS(=O)(=O)N1CCC(C(=O)NCCc2ccc(OC)c(OC)c2)CC1 | inactive |
| Cc1ccc2c(c1)c1ncnc(N3CCc4ccccc4C3)c1n2C | 20.6 µM (active) |
| CCCCc1c(-c2ccc(Br)cc2)ncn1CCc1ccccc1OC | 1.3 µM (active) |
| CCOC(=O)C1=C(c2ccccc2)NC(=O)NC1c1cc(OCC)c(O)c([N+](=O)[O-])c1 (stereo not drawn) | inactive |
| CC(=O)c1cc(-c2ccccc2)n(CC(=O)NC2CCCCC2)c1C | inactive |
| COc1ccc(/C=C2/S/C(=N/N=C3\CC4CCC3(C)C4(C)C)NC2=O)cc1 (stereo not drawn) | inactive |
| CC12CCC(C(=O)N(CCC#N)CCC#N)(CC1=O)C2(C)C (stereo not drawn) | inactive |
| Cc1ccc(CNC(=O)CCC(=O)N2CC(C)Sc3ccccc32)cc1 (stereo not drawn) | inactive |
| CC(C)c1cc(CN2CCOCC2)cc(C(C)C)c1O | inactive |
| CC(C)(C)c1ccc(C(=O)NCCC(=O)NCc2ccco2)cc1 | inactive |
| CCCCC1=CC2=CC(=O)C(C)(OC(=O)CC)C(=O)C2=CN1CCCOC(C)C (stereo not drawn) | inactive |
| Cc1oc(CC(C)C)c(CN2CCCC2)c1C(=O)O | inactive |
| COCCNC(=O)c1ccc2nc(Cc3ccc(OC)c(OC)c3)oc2c1 | inactive |
| COc1ccc(OC)c(NC(=O)C2(C)CCN2C(=O)Cc2ccccc2)c1 (stereo not drawn) | inactive |
| CC1CCCCN1C(=S)NCc1ccccc1 (stereo not drawn) | inactive |
| CNC(=S)N/N=C/c1cn(Cc2ccc(C)cc2)c2ccccc12 | 18.4 µM (active) |
| COc1cccc(-c2cc3nc4c(c(N5CCC6(CC5)OCCO6)n3n2)CCCC4)c1 | 20.6 µM (active) |
| CCN(CC)CCn1cnc2c1c(=O)[nH]c(=O)n2Cc1ccccc1 | inactive |
| COc1ccc(-n2c(=O)c3ccccc3n(Cc3ccccc3Cl)c2=O)cc1 | inactive |
| O=C(Nc1cccc(Cl)c1)c1cc([N+](=O)[O-])ccc1N1CCN(CCO)CC1 | inactive |
